Source: PubChem BioAssay (NMMLSC)
The list is not random: actives were taken first. Their share in the collection is about 3.5%.
BoNT A protease: BoNT/A light chain protease inhibitors, primary screen, biochemical, flow cytometry, MLPCN library; Botulinum neurotoxin type A light chain protease (Clostridium botulinum A str. ATCC 3502); multiplex microsphere protease substrate cleavage; inhibition, % at 10 µM; hit rate 0.17% among 360,000; further: plate controls were buffer without enzyme for full effect and enzyme alone for no effect
Autofluor counter: flagged as autofluorescent in microsphere protease counterscreen | compound autofluorescence counterscreen, microsphere flow cytometry; stronger effect = higher value | fluorescence intensity (concentration not given with the values) | hit rate 3.1% among 360,000 | AID 624483; in the data active means fluorescence intensity above about 16000; inconclusive means no clear call, values can overlap the other calls
Anthrax LF prot: Bacillus anthracis LF protease inhibitors, primary screen, biochemical, multiplex microsphere, MLPCN library | Lethal factor (Bacillus anthracis), P15917 | multiplex microsphere protease cleavage assay | inhibition, % at 10 µM | hit rate 0.12% among 360,000; further: plate controls were buffer without enzyme for full effect and enzyme alone for no effect
BoNT F protease: BoNT/F light chain protease inhibitors, primary screen, biochemical, flow cytometry, MLPCN library; AID 588497, 2011; inhibition, % at 10 µM; Botulinum neurotoxin type F light chain protease (Clostridium botulinum); hit rate 0.22% among 360,000; Multiplex microsphere protease cleavage assay; in the data active means inhibition above about 35%, passing the limit was not always enough; inconclusive means no clear call, values can overlap the other calls; further: plate controls were buffer without enzyme for full effect and enzyme alone for no effect
Starred values were filed as active, the others as inactive; ? = inconclusive. Unless noted, no stated cut-off is given here; in the data, active means inhibition above about 30%; inconclusive means no clear call, values can overlap the other calls; inactive means below that.

SMILES	BoNT A protease	Autofluor counter	Anthrax LF prot	BoNT F protease
Cc1cc(S(=O)(=O)Nc2ccc3ccccc3c2)c(C)s1	4.6	19290*	-4.5	2.2
CCN(CC)C(=O)c1[nH]cnc1C(=O)N[C@H](C)c1ccccc1	-0.2	3831	-0.1	-12.8
CCOC(=O)c1ccc(NC(=O)CSc2nnnn2CCCO)cc1	-0.9	22895*	-0.7	-3.1
Cc1ccc2nc(/C(C#N)=C\c3ccc(N4CCOCC4)o3)[nH]c2c1	-4.2	13254	-2.5	110.1*
N#Cc1cccc(CN2CCC(=O)N([C@H](CO)Cc3ccccc3)CC2)c1	0.4	4057	-8.7	-4.3
O=S1(=O)C[C@H](N2CCCC2)[C@@H](COCc2ccccc2)N1	-2.4	4903	1.3	-11.1
Cc1nnsc1C(=O)Nc1ccc(Cl)cc1	2.9	21839*	-1.8	0.1
CCCNC(=O)N[C@@H](CCSC)C(=O)OC	0.2	7884	-1.1	9.9
COC(=O)c1cccnc1N1CCN(c2ccccc2F)CC1	?	23700*	-3.7	-0.5
Cc1ccc(-c2nnn(CC(=O)N(Cc3ccccc3)C(C(=O)NC(C)(C)C)c3ccncc3)n2)o1 (centres undefined)	-0.7	20840*	-2.5	4.3
CCOc1ccc2c(c1)n(CO)c(=S)n2CO	?	22336*	-3.5	1.7
O=C(COc1ccc(S(=O)(=O)NC2CCCCC2)cc1Cl)NCc1ccc2c(c1)OCO2	0.0	10786	-1.7	-2.7
O=C(COc1ccccc1)OCc1cc(-c2ccco2)on1	-0.4	2929	-1.5	10.7
CCC(C)NC(=O)COC(=O)c1cc([N+](=O)[O-])ccc1Sc1nc(C)cs1 (centres undefined)	-0.3	2864	1.1	3.9
Cc1ccc(NC(=O)CSc2nc(NS(=O)(=O)c3ccc(C)cc3)cc(=O)[nH]2)cc1	?	19078*	-1.5	3.7
N#Cc1cc(C#N)c(N2CCN(c3ccccn3)CC2)nc1N	-3.0	23218*	-5.4	-1.8
Cc1nc2ccc(S(=O)(=O)Nc3ccccc3C)cc2s1	-5.2	17531*	-3.5	-7.8
Cc1ccc2c(c1)sc1nc(=O)n(-c3ccc(Cl)cc3)c(=O)n12	-0.1	19455*	-0.5	3.1
CC1(C)NC(=O)N(CN2C(=O)NC(C)(C)C2=O)C1=O	0.1	9110	-13.6	-0.1
CC(=O)Nc1ccc(OCC(O)CNC2CCCC2)cc1 (centres undefined)	?	23804*	-0.3	-9.6
COc1ccc(C)cc1NC(=O)COC(C)=O	-0.5	16638*	-2.0	-1.5
COc1cccc(C2C(C(=O)Nc3cccnc3)=C(C)Nc3nnnn32)c1OC (centres undefined)	0.2	4340	1.5	0.8
Cc1ccc(C(=O)N2CCCC2)cc1S(=O)(=O)Nc1cccc(C)c1C	-0.7	4758	-8.2	-2.9
COc1ccc(CCC(=O)Nc2ccc(Br)cn2)cc1	?	24589*	-0.7	-3.6
CCOC(=O)C1CCCCN1C(=O)CCc1c(C)nc2ncnn2c1C (centres undefined)	-5.4	21476*	2.0	-5.2
SMILES	BoNT A protease	Autofluor counter	Anthrax LF prot	BoNT F protease
COc1ccc(NC(=O)C(NC(=O)OC(C)(C)C)C(C)OCc2ccccc2)cc1 (centres undefined)	?	21191*	0.4	-7.5
CCCNC(=O)N(C)C[C@@H]1Oc2ncc(-c3ccncc3)cc2C(=O)N([C@H](C)CO)C[C@@H]1C	0.3	3386	-2.0	-1.6
O=C(NC1(C(F)(F)F)NC(=O)N(Cc2ccco2)C1=O)c1cccnc1 (centres undefined)	0.6	4592	2.3	15.6
CC1=NN(c2ccc(C(=O)OC(C)C)cc2)C(=O)/C1=C\C=C\c1ccco1	1.8	19581*	-4.9	-2.0
CC1=C(C(=O)Nc2ccccc2)C(c2ccncc2)n2nnnc2N1 (centres undefined)	1.3	?	?	6.2
CCOC(=O)N1CCN(C(=O)c2cccn3c(=O)c4cc(Br)ccc4nc23)CC1	0.8	4184	-7.4	-1.0
COCCN(C(=S)Nc1c(C)cccc1C)C(C)c1ccco1 (centres undefined)	-0.3	5999	-4.9	-9.6
O=C(Nc1ccc(Cl)cc1)c1csc(-c2ccccc2)n1	-0.9	16593*	-3.6	-3.4
Cn1c(CNC(=O)c2ccco2)nnc1SCC(=O)Nc1ccc(Br)cc1F	-1.0	2580	-0.5	-15.9
O=S(=O)(NC(CO)Cc1ccccc1)c1ccc(Br)cc1F (centres undefined)	0.0	3756	5.7	1.9
CCOC(=O)N1CCN(C(=O)COc2ccc(S(=O)(=O)NCC(C)C)cc2C)CC1	-1.5	21204*	-0.6	-3.3
C=CCn1c(C(CCCC)CC(O)COCC(C)C)n[nH]c1=S (centres undefined)	0.2	2733	-2.4	4.0
